In PubChem BioAssay AID485364 (National Center for Advancing Translational Sciences (NCATS), 2010):
About 11,000 (3.1%) of roughly 360,000 compounds were called active. Not shown: some 4% with an inconclusive outcome. Many of the other results were omitted from the sample, so actives are more common in it than they were. Unmarked numbers belong to inactive results. Calls come from the whole dose curve; as a rule, active = well fitted inhibition curve with a large enough effect; inconclusive = small, poorly fitted or top-dose-only effect; inactive = no such curve, though single readings can be large or run the other way.

Molecular target: Schistosoma mansoni thioredoxin glutathione reductase (TGR) (UniProt Q962Y6)
Test: qHTS Assay for the Inhibitors of Schistosoma Mansoni Peroxiredoxins; note: nearly all actives have a fitted effect of over 60% in size
Conditions: purified TGR, DTNB reduction, TNB absorbance 405 nm; series mostly up to 114 µM; activity change, negative = inhibition: at the top concentration
How it was run: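 TGR 20 nM + NADPH 100 uM (dispensed conc.), cpd preinc 15 min RT; start with NADPH (500 uM addition) then DTNB (15 mM addition). Kinetic TNB absorbance, 405 nm filter. Four-parameter Hill fit across titration.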
% is set by controls: 0 for no effect and ±100 for the full control effect; potency is the fitted concentration of half-maximal effect.

SMILES | activity change, negative = inhibition | Potency
O=C(O)CN(Cc1ccco1)S(=O)(=O)c1ccccc1 | -3.68% [at 11.4 µM] | –
CCOc1ccc(CN2CCN(Cc3c[nH]c4ccccc34)CC2)cc1 | -18.3% | –
CCC(c1nnnn1Cc1ccco1)N(Cc1cc2cc(OC)ccc2[nH]c1=O)C1CCCCC1 (configuration not stated) | – | 12.6 µM (active)
COC(=O)c1cccc(N2C(=O)C3C4C=CC(CC4)C3C2=O)c1 (configuration not stated) | -21.7% | –
COc1ccc(CNC(=O)Cc2coc3ccc(C(C)C)cc23)cc1 | 2.5% | –
COc1cccc2c1cc1c(=O)n(CC(=O)N3CCN(c4ccccc4)CC3)nc(C)n12 | -4.71% | –
Oc1ccc(C2Nc3cccc4cccc(c34)N2)cc1 | – | 14.1 µM (active)
Cc1ccc(CCNC(=O)c2ccc(CNS(=O)(=O)c3ccc(C)cc3)cc2)cc1 | -4.55% | –
COc1ccc(-n2c(=O)c3sc4ccccc4c3n(CC(=O)Nc3cccc(C)c3)c2=O)cc1 | -0.518% | –
Cc1nn2c(c1-c1ccccc1)N=C(c1ccco1)CC2c1ccccc1 (configuration not stated) | – | 10 µM (active)
CC1=C(c2ccc(Cl)cc2)S(=O)(=O)N=C1N1CCN(c2cc(C)ccc2C)CC1 | -2.39% | –
COc1ccc(S(=O)(=O)NCc2cccn2Cc2cccc(C)c2)cc1Cl | -25% | –
COc1cccc(CNC(=O)Cn2ncn3c(cc4ccccc43)c2=O)c1 | 1.74% | –
CC1=Nc2cc(C(=O)N3CCC(C)CC3)ccc2Sc2ccc(Cl)cc21 | 12.6% | –
CC(C)c1ccc2oc(-c3cc(NC(=O)c4cccs4)ccc3Cl)nc2c1 | -0.467% | –
Clc1ccccc1CSc1nnc(-c2ccco2)c(-c2ccco2)n1 | – | 7.94 µM (active)
COc1ccccc1NC(=O)CCN1CCN(c2ccc(Cl)cc2)CC1 | -16.8% | –
Cc1cccc(CS(=O)(=O)c2ncc(Cl)c(C(=O)Nc3ccc(F)cc3)n2)c1 | – | 7.08 µM (active)
CCC(C(=O)Nc1cc(OC)ccc1OC)n1c(=O)c(C(F)(F)F)nc2ccccc21 (configuration not stated) | 9.99% | –
O=C(CSc1nc(=O)[nH]c2c1CCCC2)Nc1cc(C(F)(F)F)ccc1Cl | -0.322% | –
Cc1cc(C)c2[nH]c(=O)c(C(c3nnnn3Cc3ccc4c(c3)OCO4)N3CCCC3)cc2c1 (configuration not stated) | – | 15.8 µM (active)
CCc1cccc(C)c1Nc1c(-c2ccc(N(C)C)cc2)nc2ncccn12 | 0.589% | –
COc1cc(-c2noc(-c3ccc(N4CCCC4)c([N+](=O)[O-])c3)n2)cc(OC)c1OC | -30% | –

SMILES | activity change, negative = inhibition | Potency
CCOc1ccccc1NC(=S)NC(=O)CCc1ccccc1 | – | 7.94 µM (active)
O=C(COc1ccccc1F)Nc1ccc(C(=O)OCc2cc(=O)n3nc(C4CC4)sc3n2)cc1 | -0.189% | –
COc1ccc(-c2nc(C)c(CCNC(=O)c3ccc(C(F)(F)F)cc3)s2)cc1OC | 3.68% | –
COc1ccc(CCN2C(=O)CC(N3CCC(C(N)=O)CC3)C2=O)cc1OC (configuration not stated) | – | 3.16 µM (active)
N#CC1=C(N)C(C#N)(C#N)[C@H](c2ccsc2)[C@H]2COCC=C12 | – | 12.6 µM (active)
COc1ccc(N2CCN(c3nc(-c4ccccc4F)nc4ccccc34)CC2)cc1 | 9.89% | –
Cc1ccc2c(=O)cc(C(=O)Nc3sc4c(c3C(=O)NCc3cccnc3)CCCC4)oc2c1 | 5.7% | –
COc1ccccc1Nc1c2c(nc3ccc(NC(=O)/C=C/c4cc(OC)c(OC)c(OC)c4)cc13)CCCC2 | 0.0236% | –
Cc1oc(-c2ccccc2)nc1Cn1c(SCc2cccc(C(F)(F)F)c2)nc2cccnc21 | 9.82% | –
O=C(NC(=S)NC1CCSC1=O)c1ccccc1F (configuration not stated) | 2.76% | –
COc1cc(C)ccc1OCCSc1nc2ccc(NC(=O)c3ccc(C)cc3)cc2s1 | -0.0299% | –
CCc1ccccc1NC(=O)CSc1nc(C)c(C(=O)Nc2ccccc2)c(-c2ccc(Cl)cc2)c1C#N | -0.637% | –
COc1ccc(C2CC(c3cccs3)=NN2c2nc(C)c(C(C)=O)s2)cc1OC (configuration not stated) | 0.274% | –
Cc1ccc(NS(=O)(=O)c2ccc(-c3ccc(=O)[nH]n3)o2)c(C)c1 | -1.72% | –
CCN(CC)C(CNC(=O)CSc1nnnn1-c1cccc(F)c1)c1ccco1 (configuration not stated) | 0% | –
O=C(COc1ccccc1F)OCc1cc(=O)n2nc(C3CCCCC3)sc2n1 | 1.42% | –
CCS(=O)(=O)c1ncc(N(Cc2ccc(F)cc2)Cc2ccco2)c(C(=O)Nc2cc(C)ccc2C)n1 | -6.61% | –
Fc1ccccc1C(c1nnnn1Cc1ccc2c(c1)OCO2)N1CCN(Cc2ccccc2)CC1 (configuration not stated) | -21.9% | –
COc1cc(-c2nc(S(=O)(=O)c3ccc(Cl)cc3)c(N(C)C)o2)cc(OC)c1OC | – | 25.1 µM (active)
Cc1cccc(N2CCN(C(=O)c3ccc(Nc4nc5ccccc5n5nnnc45)cc3)CC2)c1C | 0.589% | –
Cc1cccc(N2CCN(C(=O)Cn3ncc4c5ccccc5n(C)c4c3=O)CC2C)c1 (configuration not stated) | 5.55% | –
Cn1c(=O)c2c(SCC(=O)N3CCc4ccccc43)nc(-c3ccc(Cl)cc3)nc2n(C)c1=O | 0.229% | –
O=C(Nc1cccc(-c2nc3ccccc3o2)c1)c1cccc(Br)c1 | 4.35% | –

SMILES | activity change, negative = inhibition | Potency
CN(Cc1cccc2ncccc12)C(=O)CC1C(=O)NCCN1Cc1ccc(F)cc1 (configuration not stated) | – | 35.5 µM (active)
COc1ccc(NC(=O)COCc2cc(-c3ccco3)on2)cc1 | 0.166% | –
Cc1cccc(C)c1NC(=O)CS(=O)CC(=O)N1CCN(c2ccccc2)CC1 (configuration not stated) | -8.81% | –
CC1CCCN(S(=O)(=O)c2ccc(C(=O)Nc3nnc(-c4ccncc4)o3)cc2)C1 (configuration not stated) | 11.7% | –
O=c1cc(CO)oc(C(Nc2cccc(C(F)(F)F)c2)c2ccccn2)c1O (configuration not stated) | – | 11.2 µM (active)
CCCC(NC(=O)c1ccco1)c1nc2ccccc2[nH]1 (configuration not stated) | 0.492% | –
Cc1ccc(CSCC(=O)N(C)CC(=O)Nc2ccc(C)cc2)cc1 | -1.39% | –
CCN(CC)S(=O)(=O)c1ccc2c(c1)nc(CN(C)C(=O)Nc1ccc(Cl)cc1)n2C | 4.09% | –
CSc1cccc(NC(=O)CN2C(=O)CCc3cc(S(=O)(=O)N4CCCCC4)ccc32)c1 | 0.0354% | –
O=C(CSc1nc2ccc(Nc3nc(N4CCOCC4)nc(N4CCOCC4)n3)cc2s1)NCc1ccco1 | -26.5% | –
O=C(c1ccco1)N1CCN(CCOc2ccccc2)CC1 | 8.74% | –
O=C(Nc1cc(C(F)(F)F)ccc1Cl)c1cc2nc(-c3ccc4c(c3)OCO4)cc(C(F)(F)F)n2n1 | 10% | –
O=C(/C=C/c1ccc(F)cc1)NC(=S)NNC(=O)c1cccnc1 | -1.91% | –
COc1cc(NC(=O)Nc2ccc(C)cc2)cc([N+](=O)[O-])c1 | -6.62% | –
CC(=O)OC1=C(C(C)=O)N(Cc2ccccc2)S(=O)(=O)c2ccccc21 | -20.4% | –
CC1=Nc2cc(C(=O)NCc3ccc(C)cc3)ccc2Sc2ccc(Cl)cc21 | -3.91% | –
Cc1cccnc1NC(=O)CSc1nnc(COc2ccc(C(C)C)cc2)n1C | 16.3% | –
CCC(CC)NC(=O)/C=C/c1cccc([N+](=O)[O-])c1 | -7.28% | –
COc1ccc(COCC(O)CN2CCC(C(N)=O)CC2)cc1 (configuration not stated) | 8.49% | –
CS(=O)(=O)c1ccc2c(c1)SC1=NC(=O)/C(=C/c3ccco3)C(=N)N12 | – | 20 µM (active)
CCOc1ccc(-n2c(C)nc3c(cnn3-c3ccc(C)cc3)c2=O)cc1 | 1.06% | –
Cc1ccc(-c2nn(-c3ccccc3)cc2/C=C2\SC(=S)N(CCCCCC(=O)O)C2=O)o1 | – | 12.6 µM (active)
COc1ccc(NC(=O)c2sc3nc(-c4cc5cccc(OC)c5oc4=O)[nH]c(=O)c3c2C)cc1 | 0.376% | –

SMILES | activity change, negative = inhibition | Potency
CCc1ccccc1N1CC(c2nc3ccccc3n2CCCCOc2ccccc2)CC1=O (configuration not stated) | 5.87% | –
COc1ccccc1N(C(=O)Cn1nnc2ccccc21)C(C(=O)NCc1ccco1)c1ccc(C)o1 (configuration not stated) | – | 44.7 µM (active)
Cc1ccc2[nH]c3c(=O)n(CC(=O)NC(C)C)ncc3c2c1 | -3.07% | –
CCNC(=O)c1cc2n(n1)CCCN(Cc1ccc(C)cc1)C2=O | 0.153% | –
COc1cccc2c1cc1c(=O)n(CC(=O)N3CCN(c4cccc(Cl)c4)CC3)nc(C)n12 | -1.68% | –
C=CCNc1cnn(-c2ccc(C)cc2)c(=O)c1Cl | 8.88% | –
COc1cccc(NC(=O)C(=O)NCC(c2ccc3c(c2)OCO3)N2CCN(C)CC2)c1 (configuration not stated) | 1.67% | –
COc1ccc(CNC(=O)C2=Cc3cccc(OC)c3OC2)cc1OC | 0.734% | –
O=C(CSc1nnc2scc(-c3ccc(F)cc3)n12)NCc1ccco1 | -0.356% | –
COc1ccc(-c2nc(CS(=O)(=O)CC(=O)NCc3cccc(Br)c3)c(C)o2)cc1 | -14.1% | –
CC(C)(C)NC(=O)CSc1nc(-c2ccc(F)cc2)cc(C(F)(F)F)n1 | 3.3% | –
CN(Cc1ccccc1)C(=O)c1cn(C)c2ccc(S(=O)(=O)N3CCCCC3)cc2c1=O | -7.29% | –
Cc1ccc(-c2nc(CSCC(=O)NC3CCN(Cc4ccccc4)CC3)c(C)o2)cc1 | -35.5% | –
CCc1ccc2oc(-c3ccc(N)cc3)nc2c1 | 5.8% | –
CCc1nn(CCCC(=O)NCc2ccccc2OC)c(=O)c2cc3occc3n12 | 6.78% | –
COc1ccc(C2(Nc3cccc(F)c3)C(=O)c3ccccc3C2=O)cc1 | 9.65% | –
COc1ccc(NC(=O)Cn2c(=O)n(CCC(C)C)c(=O)c3cccnc32)cc1Cl | 4.25% | –
Cc1ccc(NC(=O)O/N=C/c2cccc([N+](=O)[O-])c2)cc1 | 0.0354% | –
COc1cccc(N2CC(NC(=O)/C=C\c3ccccc3)CC2=O)c1 (configuration not stated) | 3.58% | –
c1ccc(C2=Nc3cccc4cccc(c34)N2)cc1 | – | 35.5 µM (active)
CCOC(=O)c1c(-c2ccc(-c3ccccc3)cc2)csc1NC(=O)CCC(=O)O | 1.62% | –
Cc1cc(C)c2oc(C(=O)Nc3ccc(S(=O)(=O)N(C)c4ccccc4)cc3)cc(=O)c2c1 | 14.3% | –
O=C(CCN1CCCCC1)N=Nc1c(O)[nH]c2ccccc12 | – | 11.2 µM (active)
